Screening data deposited in PubChem BioAssay by several laboratories.
In the library only some 4% were active in any assay of this set; here they are far more common.
PAX8 inh HTS – PAX8 transcriptional activity inhibition. inhibition, % at 12.6 µM. 1.2% of 360,000 active. RMG-I TPO-luciferase reporter, SteadyGlo, 24 h. AID 652154;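 active = mean replicate inhibition at least 60% with every replicate also reaching 60%; inconclusive = only one of the two criteria is met; inactive = mean below 60% and not all replicates reaching 60%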;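 also: luciferase light reporting Pax8 driven TPO promoter activity; plate controls were median of neutral control wells for no effect and mitoxantrone controls for full effect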
Mdm2-MdmX inh – human Mdm2/MdmX binding inhibition; SaOS-2 split-luciferase Mdm2/MdmX complementation, luminescence; inhibition, % at 8 µM; 3% of 330,000 active;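 active = inhibition of at least 50% at 8 µM in the primary screen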
Target sequence (O15151 whole entry, looked up): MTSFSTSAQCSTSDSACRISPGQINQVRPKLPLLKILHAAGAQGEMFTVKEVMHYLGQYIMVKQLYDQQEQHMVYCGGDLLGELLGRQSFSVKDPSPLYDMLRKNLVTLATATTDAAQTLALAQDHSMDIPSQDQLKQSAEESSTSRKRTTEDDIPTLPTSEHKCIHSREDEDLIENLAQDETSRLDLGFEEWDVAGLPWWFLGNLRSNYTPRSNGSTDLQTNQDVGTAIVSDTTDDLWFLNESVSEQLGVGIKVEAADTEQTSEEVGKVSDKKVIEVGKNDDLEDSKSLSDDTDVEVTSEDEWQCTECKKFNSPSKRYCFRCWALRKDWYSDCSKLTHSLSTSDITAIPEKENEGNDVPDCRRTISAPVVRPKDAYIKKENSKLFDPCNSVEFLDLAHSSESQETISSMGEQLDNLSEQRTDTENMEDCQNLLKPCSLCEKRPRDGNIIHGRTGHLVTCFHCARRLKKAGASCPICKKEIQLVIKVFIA
Target sequence (Q00987 whole entry, looked up): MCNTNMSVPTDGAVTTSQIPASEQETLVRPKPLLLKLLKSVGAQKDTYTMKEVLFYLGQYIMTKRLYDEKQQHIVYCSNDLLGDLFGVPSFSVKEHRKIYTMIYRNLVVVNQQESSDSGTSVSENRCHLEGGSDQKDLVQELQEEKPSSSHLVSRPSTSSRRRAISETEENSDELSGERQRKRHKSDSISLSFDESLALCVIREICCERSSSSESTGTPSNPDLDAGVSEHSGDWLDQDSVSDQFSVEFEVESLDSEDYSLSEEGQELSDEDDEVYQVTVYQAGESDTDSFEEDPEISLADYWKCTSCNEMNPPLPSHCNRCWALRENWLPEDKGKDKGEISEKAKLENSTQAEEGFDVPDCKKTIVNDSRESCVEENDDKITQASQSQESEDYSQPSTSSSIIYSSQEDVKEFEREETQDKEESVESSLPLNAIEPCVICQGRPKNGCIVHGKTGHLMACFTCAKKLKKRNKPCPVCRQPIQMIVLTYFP
CSC inhib – blocks cancer stem cells | cancer stem cell-like cells viability, luminescence | inhibition, % at 7.5 µM | 1.1% of 300,000 active | AID 2717; in the data active = inhibition above about 75%; inconclusive = no clear call, values can overlap the other calls; tested in HMLE shEcad cells
Shn3 3UTR inh – Schnurri-3 reporter inhibition in Clone20 osteoblasts; 0.52% of 360,000 active; inhibition, % at 12.5 µM; Clone20 osteoblast Shn3 3'UTR firefly luciferase, 24 h;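 active = mean inhibition of at least 75% with every replicate also reaching 75%; inconclusive = mean inhibition at least 75% but some replicate below; inactive = mean inhibition below 75%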;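 also: 0% = median of neutral control wells and 100% = pilot-screen positive control compound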
Beta cell apopt – beta cell apoptosis inhibition. INS-1E cytokine-induced death, ATP luminescence, 48 h; percent of positive-control rescue, neutral wells zero. protection from apoptosis, % (concentration not given with the values). 0.8% of 300,000 active;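 active = Every replicate reaches about 75%, or at least half do and their mean reaches it too, limit read from the data; inconclusive = At least half of replicates reach the limit but their mean does not; inactive = Under half of replicates reach the limit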;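 also: 0% = cytokine-treated negative control wells and 100% = positive control rescue; higher means more ATP so stronger rescue from cytokine killing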
Gli-Sufu block – antagonists of Gli-Sufu signaling; Sufu-KO-LIGHT fibroblasts, Gli luciferase reporter luminescence; inhibition, % at 5 µM; 0.74% of 340,000 active;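 active = inhibition above about 55%, limit read from the data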;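 also: 0% = DMSO-treated cells and 100% = wells with medium but no cells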
Gli antag conf – confirmation of Gli-SUFU pathway antagonists; inhibition, % at 5 µM; shares compounds with Gli-Sufu block; Sufu-KO-LIGHT cells, Gli luciferase reporter, luminescence; 40% of 2,500 active;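 active = mean inhibition at 5 µM reaching about 45%, limit read from the data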;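 also: plate controls were DMSO-treated cells for no effect and wells lacking cells for full effect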
SufuKO cytotox – counter-screen for Gli-SUFU antagonists: cytotoxicity; shares compounds with Gli-Sufu block; Sufu-KO-LIGHT cells cytotoxicity, ATP luminescence; cytotoxicity, % at 5 µM; 32% of 2,500 active; AID 651994;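 active = mean cytotoxicity at 5 µM above about 25%, limit read from the data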;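 also: cells exposed to compound overnight for roughly 16 to 18 hours; plate controls were DMSO wells with cells for no effect and medium without cells for full effect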
Wnt3a counter – Wnt3a reporter inhibition counter-screen; shares compounds with Gli-Sufu block; Wnt-LIGHT cells, Wnt3a-driven luciferase reporter, luminescence; inhibition, % at 6.25 µM; 20% of 2,500 active;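 active = mean inhibition above about 25%, limit read from the data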
Starred values were filed as active, the others as inactive; ? = inconclusive; nt = no result given.

SMILES | PAX8 inh HTS | Mdm2-MdmX inh | CSC inhib | Shn3 3UTR inh | Beta cell apopt | Gli-Sufu block | Gli antag conf | SufuKO cytotox | Wnt3a counter
O=C(c1ccc(F)cc1)N1CC(=O)N2[C@@H](CO)[C@H](c3ccc(/C=C/c4ccccc4)cc3)[C@@H]2C1 | 2 | nt | nt | nt | nt | nt | nt | nt | nt
Cc1ccc(C23CC4CC(CC(NC(=O)NN)(C4)C2)C3)cc1 | -10 | -7 | -7 | -7 | -1 | 51 | 9 | -3 | 3
Cc1cc(C)cc(NC(=S)N(CCN(C)C)C(C)c2cccnc2)c1 (stereo not drawn) | -22 | -10 | 1 | 20 | -7 | 50 | 17 | 12 | -31
Cc1ccc(-c2nc(N)sc2CC(=O)OCC(=O)NCCC(C)C)cc1 | 23 | 12 | 3 | -2 | 1 | 58* | 12 | 16 | 31*
Cc1cc(C)c(CN2CCN(C(=O)Cn3cnc4c(NCc5ccccc5)ncnc43)CC2)c(C)c1 | 23 | 29 | nt | 82 | nt | 60* | 67* | 42* | 39*
N#C[C@H]1[C@@H](c2ccc(C#CC3CCCCC3)cc2)[C@H](CO)N1S(=O)(=O)c1ccccc1 | 27 | nt | nt | nt | nt | nt | nt | nt | nt
O=C(CCNC(=O)C1CCN(S(=O)(=O)c2ccc(F)cc2)CC1)NCc1ccc(Cl)cc1 | 15 | 3 | -2 | -15 | -4 | 61* | 13 | 11 | -10
Fc1ccc(Cn2nnnc2CN2CCN(C3CCCC3)CC2)cc1 | nt | -3 | 23 | -20 | -3 | 93* | 18 | -11 | 0
CN(CCOc1ccc(Cl)cc1)C(=O)c1cccc(S(=O)(=O)N2CCN(c3ccc(F)cc3)CC2)c1 | nt | nt | nt | 89* | nt | 70* | 64* | 26* | 1
COc1ccccc1C(=O)Nc1ccc2c(c1)C(=O)N(C)C[C@@H](OC)[C@H](C)CN(C)[C@@H](C)CO2 | 6 | nt | nt | nt | nt | nt | nt | nt | nt
Cc1ccc(S(=O)(=O)N2CC[C@@H]3[C@H]2c2cc(-c4ccc(C#N)cc4)ccc2N(C)[C@H]3CO)cc1 | 22 | nt | nt | nt | nt | nt | nt | nt | nt
COc1ccc(C2Nc3ccccc3C(=O)N2c2ccccc2)cc1CSc1ccccn1 (stereo not drawn) | 30 | -4 | 3 | -28 | -7 | -22 | nt | nt | nt
CCCCOCCCNc1ncnc2c1[nH]c1ccccc12 | nt | 25 | 26 | 83* | 114* | 81* | 82* | 27* | 17
O=C(N/N=C/c1cc(Cl)ccc1O)c1ccc(Br)cc1 | ? | nt | 100* | 81 | 112* | 76* | 59* | 29* | 58*
COc1cc2c(c(OC)c1OC)-c1ccc(SC)c(=O)cc1C(N)CC2 (stereo not drawn) | 74* | nt | nt | 1 | nt | 56* | 55* | 63* | -3
COc1ccc(OCC(O)Cn2c(=N)n(CCN3CCOCC3)c3ccccc32)cc1 (stereo not drawn) | 8 | 17 | 6 | 5 | 1 | 63* | 18 | 17 | -19
C[C@@H]1CN([C@@H](C)CO)C(=O)c2cccc(NS(=O)(=O)c3cn(C)cn3)c2O[C@H]1CN(C)Cc1ccc(-c2ccccc2)cc1 | 13 | nt | nt | nt | nt | nt | nt | nt | nt
Oc1ccc(/C=N/Nc2nc(N3CCCC3)nc(N3CCCC3)n2)cc1O | 31 | -10 | 12 | 93* | 21 | 64* | 51* | 23 | 83*
COc1ccc(NC(=O)N2CCCCN3[C@H](CO)[C@@H](c4ccc(C#Cc5ccccc5)cc4)[C@H]3C2)cc1 | 16 | nt | nt | nt | nt | nt | nt | nt | nt
CCCNC(=O)C[C@@H]1C[C@H]2c3cc(NC(=O)Cc4ccncc4)ccc3O[C@H]2[C@@H](CO)O1 | -12 | nt | nt | nt | nt | nt | nt | nt | nt
Cc1cc(C)c(S(=O)(=O)NCc2ccncc2)c(C)c1 | 23 | 15 | 5 | 72 | 64 | 58* | 60* | 28* | 43*
COc1ccc(OCC(=O)NC2CCCN(Cc3ccc(Cl)cc3)C2)cc1 (stereo not drawn) | 10 | 22 | -4 | 21 | -2 | 52 | 33 | 2 | -50
CCC(C)NC(=O)COC(=O)Cc1sc(N)nc1-c1ccc(C)cc1 (stereo not drawn) | -26 | 2 | -20 | -20 | -7 | 0 | nt | nt | nt
COC(=O)c1ccc(CN2CCCC(C(=O)Nc3cccc(-n4cccn4)c3)C2)cc1 (stereo not drawn) | 13 | 8 | 11 | 5 | -3 | 53 | 15 | 20 | 4
CCOC(=O)c1cc(CC)sc1NC(=O)c1cc(OCC)c(OCC)c(OCC)c1 | nt | 3 | 34 | 75 | 11 | 99* | 27 | 6 | -17
SMILES | PAX8 inh HTS | Mdm2-MdmX inh | CSC inhib | Shn3 3UTR inh | Beta cell apopt | Gli-Sufu block | Gli antag conf | SufuKO cytotox | Wnt3a counter
COc1ccccc1CN1CC[C@H]2[C@H](CO)Nc3ccc(-c4ccc(C(=O)N(C)C)cc4)cc3[C@H]21 | -14 | nt | nt | nt | nt | nt | nt | nt | nt
CC(=O)N1[C@@H](CO)[C@@H](c2ccc(C3=CCCC3)cc2)C12CN(C(=O)NC(C)C)C2 | -33 | nt | nt | nt | nt | nt | nt | nt | nt
C[C@H]1CCCCO[C@@H](CN(C)Cc2ccc(C(=O)O)cc2)[C@@H](C)CN([C@@H](C)CO)C(=O)c2cc(NS(=O)(=O)c3ccccc3)ccc2O1 | -5 | nt | nt | nt | nt | nt | nt | nt | nt
COc1cccc(CC(=O)NC2CCCN(Cc3ccc(Cl)cc3)C2)c1 (stereo not drawn) | -1 | -14 | -5 | 4 | nt | 23 | nt | nt | nt
CCNC(=S)N/N=C(\C)c1ccc(N2CCOCC2)cc1 | 1 | -9 | -11 | -3 | 0 | 5 | nt | nt | nt
CC1Cn2c(CCc3ccccc3)nnc2S1 (stereo not drawn) | nt | -1 | -16 | -10 | 0 | 54 | 19 | 2 | -7
CCN(C(=O)c1ccc(C(C)(C)C)cc1)c1nnc(Cn2nnc3ccccc32)s1 | nt | 46 | 62 | 93* | 112* | 61* | 61* | 33* | 42*
CC1CN(C(=O)c2cccc(S(=O)(=O)N3CCN(c4ccc(F)cc4)CC3)c2)CC(C)O1 (stereo not drawn) | 17 | 29 | nt | -6 | 17 | 15 | nt | nt | nt
CN(C)C(=O)[C@@H]1[C@@H](CO)[C@@H]2Cn3c(ccc(/C=C/c4ccccc4)c3=O)[C@@H]2N1C(=O)c1cnccn1 | 1 | nt | nt | nt | nt | nt | nt | nt | nt
CC12CCC(=O)C=C1CCC1C2C(O)CC2(C)C(c3csc(N)n3)CCC12 (stereo not drawn) | -22 | nt | nt | 86* | nt | 59* | 61* | 18 | 32*
N#Cc1ccc(-c2nc3cc(Cl)ccc3c(=O)n2O)cc1 | 16 | 29 | 22 | 2 | 0 | -6 | nt | nt | nt
Cc1ccc(C(=O)NC(=S)Nc2ccccc2N2CCOCC2)cc1C | nt | 29 | 61 | 10 | 8 | 89* | 23 | 14 | -37
Cc1ccc(S(=O)(=O)N(C)C)cc1NC(=S)NC(C)CCC(C)C (stereo not drawn) | 7 | -10 | -3 | 3 | -9 | 56* | 20 | 20 | -64
COCC#Cc1ccc([C@@H]2[C@H]3CN(C(=O)Nc4ccc(F)cc4)CC(=O)N3[C@H]2CO)cc1 | -5 | nt | nt | nt | nt | nt | nt | nt | nt
